Results taken from PubChem BioAssay (EPA / NIEHS).
The source made the active and inactive calls. Rule for the calls: active = hit-call score of the fitted dose curve at least 0.9, where 1 is the maximum; inactive = score below 0.9.

How the values were obtained:
Conditions in all cases: mRNA level, 48 h; actives raise or lower the signal
[1] = read-out: 3-Hydroxy-3-Methylglutaryl-CoA Synthase 2 (HMGCS2), HMGCS2 (gene 3158); assay: LTEA_HepaRG_HMGCS2: Life Technologies and Expression Analysis (LTEA) Assay for 3-Hydroxy-3-Methylglutaryl-CoA Synthase 2 (HMGCS2) using HepaRG (AID 2283504)
Outline: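 qRT-PCR read-out of HMGCS2 transcript, normalised to three housekeeping genes, in HepaRG cells after 48 h chemical exposure. Eight-point curves from 100 uM, half-log dilutions, 0.5% DMSO vehicle; gain or loss fitted relative to DMSO baseline.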

HGF (gene 3082) = assay: LTEA_HepaRG_HGF: Life Technologies and Expression Analysis (LTEA) Assay for Hepatocyte Growth Facto (HGF) using HepaRG (AID 2283505)
Outline: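 HepaRG, 48 h dosing, 8-pt half-log series from 100 uM in 0.5% DMSO, duplicates. Readout: TaqMan qRT-PCR of HGF mRNA, housekeeping-normalized; bidirectional curve fit vs DMSO baseline.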

[2] = read-out: Insulin Like Growth Factor 1 (IGF1), IGF1 (gene 3479); assay: LTEA_HepaRG_IGF1: Life Technologies and Expression Analysis (LTEA) Assay for Insulin Like Growth Factor 1 (IGF1) using HepaRG (AID 2283506)
Outline: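 Cells are thawed, plated and cultured 48 h, then exposed in duplicate to chemical (highest 100 uM, half-log steps, 0.5% DMSO) for another 48 h. Total RNA is analysed by Fluidigm qRT-PCR for IGF1 expression relative to vehicle.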

[3] = read-out: Intercellular Adhesion Molecule 1 (ICAM1), ICAM1 (gene 3383); assay: LTEA_HepaRG_ICAM1: Life Technologies and Expression Analysis (LTEA) Assay for Intercellular Adhesion Molecule 1 (ICAM1) using HepaRG (AID 2283507)
Outline: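 HepaRG, 48 h exposure, 8-pt half-log series from 100 uM, 0.5% DMSO vehicle, duplicates. Readout: TaqMan qRT-PCR mRNA, housekeeping-normalized (ACTB/GAPDH/POLR2A). Bidirectional curve fit vs DMSO baseline.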

[4] = read-out: Insulin-like growth factor-binding protein 1 (IGFBP1), IGFBP1 (gene 3484); assay: LTEA_HepaRG_IGFBP1: Life Technologies and Expression Analysis (LTEA) Assay for Insulin-like growth factor-binding protein 1 (IGFBP1) using HepaRG (AID 2283508)
Outline: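 qRT-PCR mRNA read-out (TaqMan, Fluidigm array), normalised to three housekeeping genes; HepaRG cells, 48 h exposure, 8-pt half-log series from 100 uM, 0.5% DMSO vehicle; bidirectional curve fit vs DMSO baseline.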

[5] = read-out: Interleukin 6 (IL6), IL6 (gene 3569); assay: LTEA_HepaRG_IL6: Life Technologies and Expression Analysis (LTEA) Assay for Interleukin 6 (IL6) using HepaRG (AID 2283509)
Outline: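 Changes in IL6 mRNA, up or down relative to 0.5% DMSO controls, were derived from concentration-response curves in human HepaRG cells treated for 48 h at up to 100 uM, with ACTB, GAPDH and POLR2A as normalizers.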

[6] = read-out: Interleukin 6 Receptor (IL6R), IL6R (gene 3570); assay: LTEA_HepaRG_IL6R: Life Technologies and Expression Analysis (LTEA) Assay for Interleukin 6 Receptor (IL6R) using HepaRG (AID 2283510);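 for AC50: differentiated human HepaRG liver cells in serum-free induction medium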
Outline: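 Cells were thawed, plated and cultured 48 h, then medium was changed to serum-free induction medium. Chemicals were added in duplicate (100 uM top, half-log steps, 0.5% DMSO) for 48 h. Lysates were analyzed by qRT-PCR for IL6R expression.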

[7] = read-out: Keratin 19 (KRT19), KRT19 (gene 3880); assay: LTEA_HepaRG_KRT19: Life Technologies and Expression Analysis (LTEA) Assay for Keratin 19 (KRT19) using HepaRG (AID 2283512)
Outline: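 HepaRG, 48 h chemical exposure, 8-pt half-log CRC from 100 uM, 0.5% DMSO vehicle, duplicates. Readout: TaqMan qRT-PCR of KRT19 mRNA, housekeeping-normalized (ACTB/GAPDH/POLR2A). Bidirectional fit vs DMSO baseline.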

[8] = read-out: Potassium channel subfamily K member 1 (KCNK1), KCNK1 (gene 3775); assay: LTEA_HepaRG_KCNK1: Life Technologies and Expression Analysis (LTEA) Assay for Potassium channel subfamily K member 1 (KCNK1) using HepaRG (AID 2283511)
Outline: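 Human HepaRG cultures receive test chemicals for 48 h in 0.5% DMSO, top concentration 100 uM with half-log dilutions. Induction or suppression of KCNK1 mRNA relative to DMSO is derived by bidirectional fitting of qRT-PCR data.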

[9] = read-out: JUN Transcription Factor, JUN (gene 3725); assay: LTEA_HepaRG_JUN: Life Technologies and Expression Analysis (LTEA) Assay for JUN Transcription Factor using HepaRG (AID 2283513)
Outline: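 Read-out is JUN transcript level by TaqMan qRT-PCR, normalized to ACTB, GAPDH and POLR2A, after 48 h chemical treatment of HepaRG cells. Concentration-response spanned eight half-log points up to 100 uM in 0.5% DMSO.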

Measured: AC50

CCOP(=S)(OCC)Oc1ccc([N+](=O)[O-])cc1
active: [6] 1.48 µM
not listed: [8] | [9]
inactive: all other assays above

CCC(=NOC/C=C/Cl)C1=C(O)CC(C2CCOCC2)CC1=O (stereo not given)
inactive: all assays above

CNC(=O)ON=C(C)SC
not listed: [9]
inactive: all other assays above

CC1=NNC(=O)N(/N=C/c2cccnc2)C1
inactive: all assays above

CCCSP(=O)(OCC)Oc1ccc(Br)cc1Cl (stereo not given)
not listed: [6] | [9]
inactive: all other assays above

CCNc1nc(Cl)nc(NC(C)(C)C#N)n1
not listed: [6] | [7] | [9]
inactive: all other assays above

Cc1ccn2nc(S(=O)(=O)Nc3c(F)cccc3F)nc2n1
inactive: all assays above

CC(C)[C@H](C(=O)O[C@H](C#N)c1cccc(Oc2ccccc2)c1)c1ccc(Cl)cc1
active: [2] 50 µM
inactive: all other assays above

CCC(CC)Nc1c([N+](=O)[O-])cc(C)c(C)c1[N+](=O)[O-]
active: [2] 61.1 µM | [7] 50 µM
not listed: [9]
inactive: all other assays above

CN(C)[C@@H]1C(=O)C(C(N)=O)=C(O)[C@@]2(O)C(=O)C3=C(O)c4c(O)cccc4[C@@](C)(O)[C@H]3[C@H](O)[C@@H]12
not listed: [9]
inactive: all other assays above

CC(COc1ccc(Oc2ccccc2)cc1)Oc1ccccn1 (stereo not given)
active: [1] 12.6 µM | [2] 32.8 µM
inactive: all other assays above

CCCCN(CC)c1c([N+](=O)[O-])cc(C(F)(F)F)cc1[N+](=O)[O-]
inactive: all assays above

CN(C)NC(=O)CCC(=O)O
inactive: all assays above

C#CC(C)(C)NC(=O)c1cc(Cl)cc(Cl)c1
active: [2] 14.8 µM | [7] 11.8 µM
not listed: [6] | [9]
inactive: all other assays above

CCCSP(=O)(OCC)SCCC
active: [2] 27.7 µM
not listed: [6] | [9]
inactive: all other assays above

CC(C1CC1)C(O)(Cn1cncn1)c1ccc(Cl)cc1 (stereo not given)
active: [1] 83.6 µM | [2] 37 µM
not listed: [9]
inactive: all other assays above

C[Si](Cn1cncn1)(c1ccc(F)cc1)c1ccc(F)cc1
inactive: HGF (gene 3082) | [6] | [7]
active: [1] 47.6 µM | [2] 50 µM | [3] 81.1 µM | [4] 67.7 µM | [5] 92.6 µM | [8] 50 µM

CNC(=O)Oc1cccc2c1OC(C)(C)O2
not listed: [9]
inactive: all other assays above

CN(C)C(=O)Nc1cccc(C(F)(F)F)c1
inactive: all assays above

CCCCOC(=O)[C@@H](C)Oc1ccc(Oc2ccc(C#N)cc2F)cc1
active: [1] 25.8 µM
not listed: [9]
inactive: all other assays above

Nc1c(Cl)cc([N+](=O)[O-])cc1Cl
active: [1] 50 µM | [4] 23.7 µM | [6] 28.2 µM | [7] 6.97 µM
not listed: [9]
inactive: all other assays above

CC(=NC#N)N(C)Cc1ccc(Cl)nc1
not listed: [6] | [9]
inactive: all other assays above

CCc1cnc(C2=NC(C)(C(C)C)C(=O)N2)c(C(=O)O)c1 (stereo not given)
not listed: [9]
inactive: all other assays above

N#CSCSC#N
active: [1] 82.1 µM | [6] 68.4 µM | [7] 90.1 µM
not listed: [9]
inactive: all other assays above

C#CCC1=C(C)C(OC(=O)C2C(C=C(C)C)C2(C)C)CC1=O (stereo not given)
active: [2] 71 µM
not listed: [9]
inactive: all other assays above

COP(=O)(OC)OC(Br)C(Cl)(Cl)Br (stereo not given)
active: [5] 50 µM
not listed: [9]
inactive: all other assays above

S=C1NCCN1
inactive: all assays above

CCCCOC(=O)c1ccccc1C(=O)O
inactive: all assays above

COc1ccc(C(=CC(=O)N2CCOCC2)c2ccc(Cl)cc2)cc1OC
active: [2] 14.1 µM
not listed: [9]
inactive: all other assays above

C[N+]1(C)CCCCC1
not listed: [6] | [9]
inactive: all other assays above

CCOP(=S)(Oc1cnc(C(C)(C)C)nc1)OC(C)C (stereo not given)
active: [1] 14 µM | [2] 44.6 µM | [6] 25.1 µM
not listed: [9]
inactive: all other assays above

CCOP(=S)(OCC)OC(Cl)C(Cl)(Cl)Cl (stereo not given)
inactive: all assays above

FC(F)C(F)(F)OCC(Cn1cncn1)c1ccc(Cl)cc1Cl (stereo not given)
inactive: [6] | [7] | [9]
active: [1] 39.5 µM | HGF (gene 3082) 87.2 µM | [2] 33.4 µM | [3] 31.9 µM | [4] 31.4 µM | [5] 78.5 µM | [8] 66.8 µM

CC(C)=CC1C(C(=O)OCN2C(=O)C3=C(CCCC3)C2=O)C1(C)C (stereo not given)
not listed: [9]
inactive: all other assays above
